PubChem BioAssay (NCATS)
Records with an inconclusive call do not appear. Active and inactive are the calls of the source. Calls come from the whole dose curve; as a rule, active = well fitted cell-killing curve with a large enough effect; inconclusive = small, poorly fitted or top-dose-only effect; inactive = flat fitted curve, though single readings scatter.

Test: Cell Viability - LYMP2-017 (AID 972); note: nearly all actives have a fitted effect of over 55% in size
Conditions: LYMP2-017 lymphoblastoid cell viability; series mostly up to 92.2 µM; activity change, negative = cytotoxicity: at the top concentration
Excerpt: NIH Chemical Genomics Center [NCGC]
NIH Molecular Libraries Screening Centers Network [MLSCN]
National Institutes of Environmental Health Sciences [NIEHS]
National Toxicology Program [NTP]
We have developed a 1536-well cell-based assay for quantitative high throughput screening (qHTS) against a number of cell lines to determine in vitro cytotoxicity of small molecules. This particular assay uses a human lymphoblastoid cell line (LYMP2-017) purchased from Coriell Institute for Medical Research.
NCGC Assay Protocol Summary:
The CellTiter-Glo luminescent cell viability assay (Promega) is a homogeneous method to measure the number of viable cells in culture. The end point readout of this assay is based on quantitation of intracellular ATP, an indicator of metabolic activity, using the luciferase reaction. Luciferase catalyzes the oxidation of beetle Luciferin to oxyluciferin and light in the presence of ATP. The luminescent signal is proportional to amount of ATP present.
Using the CellTiter-Glo luminescent cell viability assay, the amount of cellular ATP was measured in the lymphoblastoid cell line with complete culture medium following compound treatment for 24 hours. The assay was performed in opaque white Kalypsys 1536-well plates. In the screen, tetraoctylammonium bromide was used as positive control. Library compounds were measured for their ability to cause acute toxicity in the cell line, as reflected by a decrease in intracellular ATP levels, in a concentration-dependent manner. […] AC50 values were determined from concentration-response data modeled with the standard Hill equation.
qHTS protocol for CellTiter Glo lymphoblastoid cellular assay
[Step] [Parameter] [Value] [Description]
1. Reagent; 5 uL; 2500 lymphoblastoid cells/well
2. Time; 5 hr; 37 C incubation
4. Controls; 23 nL; Tetraoctylammonium bromide 6.4pM to 92 uM
5. Time; 24 hr; 37 C incubation
6. Reagent; 5 uL; CellTiter Glo reagent
7. Time; 30 min; Room Temperature
8. Detection; Luminescence; Viewlux plate reader
Keywords: cell viability, cytotoxicity, lymphoblastoid cell line, luminescence, NTPHTS, NTPHTS_NCGC, NIEHS, DSSTox, MLSMR, MLSCN, NIH Roadmap, qHTS, NCGC
% is set by controls: 0 for no effect and ±100 for the full control effect; potency is the fitted concentration of half-maximal effect.

| Structure (SMILES) | activity change, negative = cytotoxicity | Potency |
| --- | --- | --- |
| c1ccc(Oc2ccccc2)cc1 | 3.18% (inactive) | – |
| CCOC(=O)OCC | -5.78% (inactive) | – |
| CC(=O)OCCC(C)C | -6.43% (inactive) | – |
| CC(C)=CCl | -3.45% (inactive) | – |
| Oc1cccc(Nc2ccccc2)c1 | -2.95% (inactive) | – |
| Cc1cccc(C(=O)O)c1[N+](=O)[O-] | -15.1% (inactive) | – |
| COc1ccc(N)c(C)c1 | 6.19% (inactive) | – |
| Nc1ccc(Cl)cc1[N+](=O)[O-] | -5.29% (inactive) | – |
| CC(C)(O)CCC(C)(C)O | -10.5% (inactive) | – |
| CCCCC(C=O)CC (stereo not given) | -5.86% (inactive) | – |
| CCCCC/C=C/C=C/C=O | – | 31.6 µM (active) |
| [O-]/[N+](=N\O)c1ccccc1 | -10.6% (inactive) | – |
| OCCO | -14.1% (inactive) | – |
| CC(=O)Nc1ccc(C)cc1 | -5.97% (inactive) | – |
| CCCC=O | -0.211% (inactive) | – |
| CC(C)C=O | -0.76% (inactive) | – |
| Cc1ccc(Cl)cc1N | -25.3% (inactive) | – |
| NC(=O)c1ccccc1[N+](=O)[O-] | -8.16% (inactive) | – |
| O=Cc1ccc(Cl)cc1 | 2.49% (inactive) | – |
| O=CNc1ccccc1 | -0.0117% (inactive) | – |

| Structure (SMILES) | activity change, negative = cytotoxicity | Potency |
| --- | --- | --- |
| O=C(Cl)c1cccc([N+](=O)[O-])c1 | -0.87% (inactive) | – |
| CC(C)CO | -23.2% (inactive) | – |
| Cc1ccc2nc(-c3ccc(N)cc3)sc2c1S(=O)(=O)O | -10.6% (inactive) | – |
| NC=O | -10% (inactive) | – |
| Cc1nc2ccc(Cl)cc2[nH]1 | -16.3% (inactive) | – |
| Nc1ccc([N+](=O)[O-])c(N)c1 | -10.8% (inactive) | – |
| CC(=O)Nc1ccccc1C | -1.96% (inactive) | – |
| CCN(Cc1ccccc1)c1ccccc1 | 4.42% (inactive) | – |
| CC(C)c1ccccc1 | 2.35% (inactive) | – |
| Cc1cccc([N+](=O)[O-])c1C(=O)O | 5.65% (inactive) | – |
| O=C1OC(=O)c2cc([N+](=O)[O-])ccc21 | -14.6% (inactive) | – |
| CCCCCCCCC/C=C/CC1CC(=O)OC1=O (stereo not given) | 2.34% (inactive) | – |
| Cc1cc(C)cc(N)c1 | -4.89% (inactive) | – |
| COc1ccccc1[N+](=O)[O-] | -5.77% (inactive) | – |
| CCCC(C)CO (stereo not given) | 2.06% (inactive) | – |
| FC(F)(F)c1ccccc1Cl | -4.67% (inactive) | – |
| COC(=O)CC#N | -21.9% (inactive) | – |
| C/C=C1\CC2C=CC1C2 (stereo not given) | -6.38% (inactive) | – |
| CCCCOCCOCCOCCCC | 6.81% (inactive) | – |
| COc1cccc(N)c1 | -4.71% (inactive) | – |
